Screening data: PubChem, several laboratories
Myeloid diff MLP – induction of myeloid progenitor differentiation, primary screen, cell-based, flow cytometry, MLPCN library; ER-HoxA9 myeloid progenitors, lysozyme-GFP differentiation; calls only at 10 µM; AID 624256, 2012; actives 1% (n = 360,000);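 active = normalized GFP-positive differentiation at or above the plate's own cutoff, the solvent-only control mean plus 3 SD; inconclusive = no clear call, values can overlap the other calls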;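 also: cells exposed to compound for four days before flow analysis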
Exocytosis inh – LAMP-1 surface exposure blockers, TALL-104 cells – cell-based, flow cytometry, MLPCN library, primary screen; TALL-104 LAMP-1 surface exposure; cells stimulated with thapsigargin and PMA; inhibition, % at 10 µM; actives 0.66% (n = 360,000);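 active = inhibition above about 55%, limit read from the data; inconclusive = no clear call, values can overlap the other calls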
GC-A act – GC-A stimulated cGMP production enhancers – HEK293 GC-A cells, cGMP TR-FRET, EC30 ANP, primary screen; AID 1671463, 2021; 0% at EC30 ANP, 100% saturating ANP; Atrial natriuretic peptide receptor 1 (Homo sapiens), P16066; actives 0.14% (n = 370,000); activation, % at 10 µM; in the data active = activation above about 40%
Target sequence (P16066 whole entry, looked up): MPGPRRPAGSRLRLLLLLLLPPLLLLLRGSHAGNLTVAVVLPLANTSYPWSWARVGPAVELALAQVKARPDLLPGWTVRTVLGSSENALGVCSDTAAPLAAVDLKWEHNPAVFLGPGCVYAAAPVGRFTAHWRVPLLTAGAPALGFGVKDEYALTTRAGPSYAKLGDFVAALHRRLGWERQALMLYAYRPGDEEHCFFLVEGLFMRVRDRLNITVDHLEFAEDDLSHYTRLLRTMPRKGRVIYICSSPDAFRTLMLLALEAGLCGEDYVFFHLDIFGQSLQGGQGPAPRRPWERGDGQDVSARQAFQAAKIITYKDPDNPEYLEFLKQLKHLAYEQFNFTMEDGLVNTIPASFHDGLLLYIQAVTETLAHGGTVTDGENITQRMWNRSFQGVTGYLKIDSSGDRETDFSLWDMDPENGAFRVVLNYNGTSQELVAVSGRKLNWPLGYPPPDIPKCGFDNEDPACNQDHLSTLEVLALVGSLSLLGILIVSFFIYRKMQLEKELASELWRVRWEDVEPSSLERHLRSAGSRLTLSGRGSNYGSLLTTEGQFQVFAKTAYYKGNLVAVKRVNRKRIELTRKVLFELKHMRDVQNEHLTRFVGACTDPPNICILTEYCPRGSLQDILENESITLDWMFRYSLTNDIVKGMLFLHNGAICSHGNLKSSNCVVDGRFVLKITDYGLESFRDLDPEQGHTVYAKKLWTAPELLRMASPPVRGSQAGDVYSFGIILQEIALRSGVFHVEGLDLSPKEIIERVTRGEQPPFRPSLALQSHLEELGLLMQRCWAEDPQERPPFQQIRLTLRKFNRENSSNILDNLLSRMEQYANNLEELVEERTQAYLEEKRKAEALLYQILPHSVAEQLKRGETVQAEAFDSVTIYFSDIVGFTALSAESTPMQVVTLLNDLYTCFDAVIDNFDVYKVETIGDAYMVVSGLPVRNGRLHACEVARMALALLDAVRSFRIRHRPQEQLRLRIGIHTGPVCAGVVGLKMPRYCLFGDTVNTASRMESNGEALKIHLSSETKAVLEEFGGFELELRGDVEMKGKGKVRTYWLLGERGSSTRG
GC-B act – human GC-B receptor activators, primary screen, HEK293 GC-B cells, cGMP TR-FRET, EC30 CNP. Atrial natriuretic peptide receptor 2 (Homo sapiens), P20594. 0% at EC30 CNP, 100% saturating CNP. activation, % at 10 µM. actives 0.11% (n = 370,000). AID 1920062, 2024;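 active = activation at 10 µM reaching about 35% in either raw or pattern-adjusted values, limit read from the data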
* hit, by the source's call; i = inactive; u = inconclusive; x = no result shown; + = active, no number; ! = not active in a repeat. In the library only some 1.8% were active in any assay of this set; here they are far more common.

SMILES	Myeloid diff MLP	Exocytosis inh	GC-A act	GC-B act
Cc1ccc(/C=N/Nc2cc(C)nc(NCc3ccccc3)n2)cc1	i	88*	-10	-9
COc1ccc(NC(=O)CSc2nnc(C3CCCCC3)o2)c(OC)c1	+	1	3	4
Cc1cccc(N2C(=O)CC(Sc3ccccc3C(=O)O)C2=O)c1 (centres undefined)	i	19	-5	1
COc1ccc(-c2oc3ccccc3c(=O)c2OC(C)=O)cc1	i	5	9	8
CCCCCc1nc2c(C#N)c(-c3ccc(Cl)cc3)ccn2n1	+	0	6	19
Cc1cc(C)c(CN2CCN(CCCn3ccc(NC(=O)OCc4ccccc4)nc3=O)CC2)c(C)c1	i	16	-7	-2
N/C(=N\OC(=O)c1ccc(Cl)cc1Cl)c1ccncc1	i	-8	43*	-6
Cc1ccc(NC(=O)CCNC(=O)c2ccc([N+](=O)[O-])cc2)cc1C	+	1	-5	4
CCCCNc1ccc2c3c(cccc13)C(=O)N(CCCC)C2=O	+	44	18	8
COc1cccc(CN(C)C[C@@H]2OCc3ccccc3-c3c(n(C)c4ccccc34)C(=O)N([C@@H](C)CO)C[C@H]2C)c1	+	-2	-10	-5
COc1ccc(/C=C2\N=C(C)OC2=O)cc1OC(C)=O	i	6	6	-2
COc1cccc(C(=O)C(C#N)=C(SC)SC)c1	i	70*	30	-2
Cc1ccc(Nc2nc(N)c([N+](=O)[O-])c(NCc3ccco3)n2)cc1	i	-6	41*	18
O=C(Nc1cccc(C(F)(F)F)c1)C1CC(=O)N(Cc2ccco2)C1 (centres undefined)	i	9	-4	1
Cc1cc(/C=C2\SC(=O)N(C)C2=O)c(C)n1-c1ccc(O)cc1	i	2	-3	3
COC(=O)[C@]12C[C@H](CC(=O)NCC3CCCCC3)C(=O)N(Cc3cccc4ccccc34)C1=C[C@H](C(C)C)O[C@@H]2C1CC1	x	x	-4	-2
CCOC(=O)c1sc2nc(CC(=O)OC)nc(NCC(=O)OC)c2c1C	i	0	12	14
O=[N+]([O-])c1cccc2cn[nH]c12	+	1	3	3
CCOc1ccc(S(=O)(=O)N(C)C)cc1-c1nc2c(C(C)(C)C)nn(C)c2c(=O)[nH]1	i	-5	58*	68*
OC1CCN(C(=S)Nc2ccc(Nc3ccccc3)cc2)CC1	i	-1	0	-3
O=C(NCCc1ccc(F)cc1)c1cccc2c1C(=O)c1ccc(N3CCC(Cc4ccccc4)CC3)cc1S2(=O)=O	+	-2	x	x
COc1ccc(C(=O)N/N=C/c2sc(N3CCOCC3)nc2-c2ccccc2)cc1OC	i	-4	0	1
COc1ccccc1C(=O)n1ccc2ccc(-c3ccc4ccn(Cc5ccc(C#N)cc5)c4c3)cc21	x	x	-2	2
Cc1c(NC(=S)NC(NC(=O)CC(C)C)C(Cl)(Cl)Cl)c(=O)n(-c2ccccc2)n1C (centres undefined)	i	1	1	1
O=C(NNC(=O)c1cccc(S(=O)(=O)Nc2ccccc2F)c1)c1ccncc1	i	0	-4	2
SMILES	Myeloid diff MLP	Exocytosis inh	GC-A act	GC-B act
COC1=C(Nc2ccccc2OC)C(=O)c2ccccc2C1=O	i	-1	-3	4
O=C1/C(=C/c2ccc(O)c(O)c2)SC(=S)N1Nc1ccccc1	+	4	x	x
O=C(NCc1cccs1)O[C@H]1CC[C@@]23CCCN2C(=O)CCC[C@H]3C1	x	x	2	-5
CCOC(=O)c1cc(Br)c(=O)n2ccccc12	i	2	2	0
CN(C)C(=O)C(CCN1CCC(O)(c2ccc(Cl)cc2)CC1)(c1ccccc1)c1ccccc1	+	10	-24	-15
Cc1cc(C)nc(NC(=S)Nc2cccc(Cl)c2Cl)c1	+	-1	3	-1
CC(C)Cc1ccc(C(C)/C=C2/CCC(CN3CCCCC3)C2=O)cc1 (centres undefined)	i	48	-10	-9
Cc1cccc(CN2CCN(C3CN(Cc4cn(Cc5ccccc5C(F)(F)F)nn4)S(=O)(=O)C3)CC2)c1 (centres undefined)	i	-3	2	-3
COC(=O)C1=C(C)NC(C)=C(C(=O)OCC(C)C)C1c1ccccc1[N+](=O)[O-] (centres undefined)	i	68*	-16	-7
Cn1c(N)c(C(=O)COC(=O)c2cc(-c3ccco3)nc3ccccc23)c(=O)n(C)c1=O	i	-3	-2	3
Cc1ccccc1OCc1n(CC(=O)OC2CC(C)CCC2C(C)C)c2ccccc2[n+]1C (centres undefined)	i	90*	-37	-8
O=C(N/N=C/c1ccccn1)c1sc2ccccc2c1Cl	i	60*	14	10
CCCCNc1c(-c2ccc(-c3cccc(Cl)c3)cc2)nc2ccccn12	i	8	13	-5
Cc1ccc(C(=O)Nc2cccc(C(F)(F)F)c2)cc1Nc1cncnc1	+!	0	0	3
CC(C)C[C@@H]1O[C@H](CCc2ccccc2)CC2=C1C(=O)OC(C)(C)O2	i	2	-3	-4
CCC(=O)c1ccc(OCC(=O)NCCCN2CCOCC2)cc1	i	0	1	0
CCN1/C(=C2\SC(=S)N(Cc3ccccc3)C2=O)Sc2ccccc21	i	-8	1	0
COc1ccc(-c2cc(=O)oc3c(C)c(OC(C)C(C)=O)ccc23)cc1 (centres undefined)	+	-12	7	0
COc1ccccc1-c1cc2nc(-c3ccccc3)cc(N3CCN(C(=O)c4ccco4)CC3)n2n1	i	1	0	0
COc1cc2c(cc1OC)CN(CCC(C)c1ccc(Cl)cc1)CC2 (centres undefined)	i	65*	-18	-22
Cc1ccccc1NC(=S)/C(=C(\[O-])c1ccc(C)c([N+](=O)[O-])c1)[n+]1ccccc1	i	-3	-4	2
CC(C)(C)c1nn(-c2ccccc2)c2[nH]c(=O)c(C=O)cc12	i	62*	5	0
c1ccc(CNc2nc(NCc3ccccc3)c3ccccc3n2)cc1	i	61*	x	x
CC(=O)N(C1=C(Cl)C(=O)c2ccccc2C1=O)C1CCCCC1	i	90*	5	-5
Cc1cccn2c(=O)c(/C=C(\C#N)C(=O)NC3CCS(=O)(=O)C3)c(N3CCC(C)CC3)nc12 (centres undefined)	i	1	5	5
CCOC(=O)c1[nH]c(C)c(C(=O)Nc2cccc(Cl)c2C)c1C	+	-2	0	-2
CCOc1ccc2nc(NC(=O)c3ccc(OCC4CCCO4)cc3)sc2c1 (centres undefined)	+	3	4	-1
